Experimental data reported in PubChem BioAssay AID588492 (Sanford-Burnham Center for Chemical Genomics, 2011).
Screen size: about 360,000 compounds; about 2,300 (0.64%) were called active. Only a selection was taken, and actives are over-represented in it overall. A number with no mark means an inactive call.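 How the source made its calls: active means compounds giving at least 50% protection of heart cells from peroxide-induced death in the single-dose screen, raw or plate-pattern-corrected value; inactive means the rest.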

Test: H9c2 cardiomyocyte survival under peroxide injury – uHTS, H9c2 cells, ATPLite luminescence, primary screen (AID 588492);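 further: 0% = DMSO wells with peroxide and 100% = DMSO wells without peroxide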
Settings: H9c2 cardiomyocytes, 2 h, at 20 µM, hits give high values

| SMILES | protection from H2O2 cell death |
| --- | --- |
| NC(=O)Cn1cc(C(=O)c2ccccc2F)c2ccccc21 | 8.7% |
| Nc1ccc([N+](=O)[O-])cc1 | -1.6% |
| CCCCn1c(=O)c(C(=O)Nc2ccccc2Cl)c(O)c2ccccc21 | 28.7% |
| O=c1[nH]c(O)c(C=Nc2cc(F)cc(F)c2)c(=O)[nH]1 | 6.4% |
| Cc1ccc2c(c1)=C/C(=C\c1c(O)[nH]c(=O)[nH]c1=O)C(=O)N=2 | 60.8% (active) |
| COc1ccccc1N=Nc1c(O)[nH]c(=S)[nH]c1=O | -6.6% |
| Cc1cccc(OP(=O)(Oc2cccc(C)c2)OC(c2ccccc2)C(F)(F)F)c1 (stereo not given) | -8.9% |
| CCN1C(=O)C(=Cc2c(C)n(CC(=O)NCC3CCCO3)c3ccccc23)C(=O)N(CC)C1=S (stereo not given) | -2.5% |
| CC1C(=O)OC2CCN3CC=C(COC(=O)C(C)(O)C1(C)O)C23 (stereo not given) | 1.6% |
| Fc1ccc(C2N3CCCN23)cc1 (stereo not given) | 1.5% |
| C=CC12CN(C)[C@@H]3C4CO[C@H](C[C@H]41)[C@]1(C(=O)Nc4ccccc41)[C@@H]32 (stereo not given in full) | 3.5% |
| CCN1CCN(c2nc3c(c(=O)[nH]2)CCC3)CC1 | 63% (active) |
| CCN1CCN(C(=O)Cc2coc3cc(C)cc(C)c23)CC1 | 5.6% |
| CCn1cc(CN2CCCC(C(=O)c3cccc(C(F)(F)F)c3)C2)cn1 (stereo not given) | -6.7% |
| CCCCCn1c(=O)c(C(=O)NCc2ccccn2)c(O)c2ccccc21 | 53.7% (active) |
| COC(=O)C1=C(c2c(C)noc2C)C[C@@H]2CC[C@H]1N2C(=O)NCc1ccc2c(c1)OCO2 | -2.4% |
| CCCCCn1c(=O)c(C(=O)NCc2ccccc2)c(O)c2ccccc21 | 46.9% |
| O=C1N=c2ccccc2=C/C1=C\c1c(O)[nH]c(=S)[nH]c1=O | 51.8% (active) |
| O=C(CCNS(=O)(=O)c1ccccc1)Nc1ccc(Cl)cc1C(=O)c1ccccc1 | -9.8% |
| O=C(NC(c1ccc(Cl)cc1)P(=O)(Oc1ccccc1)Oc1ccccc1)OCc1ccccc1 (stereo not given) | 7.3% |
